Our source for the binding signal values is article PMC7819943, “Rice protein-binding microarrays: a tool to detect cis-acting elements near promoter regions in rice”.

The full ranking holds about 68,000 sequences; the median of “fluorescence intensity (a.u.)” is about 9,100, and the highest 2% start at about 16,000. The entries come from a sample that favours the highest values as a whole.

Chain of OsWRKY34 (Q0JBA9 entry or part of it): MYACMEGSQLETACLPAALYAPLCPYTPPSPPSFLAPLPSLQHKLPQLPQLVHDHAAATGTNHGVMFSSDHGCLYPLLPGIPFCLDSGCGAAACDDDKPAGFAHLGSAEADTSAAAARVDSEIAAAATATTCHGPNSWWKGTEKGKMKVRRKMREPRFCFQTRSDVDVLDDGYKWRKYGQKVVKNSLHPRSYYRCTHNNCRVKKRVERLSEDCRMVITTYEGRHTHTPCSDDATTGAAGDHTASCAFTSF

The target of the assay is OsWRKY34 (Oryza sativa, UniProt Q0JBA9 1-250). The assay is described as follows: protein-binding microarray (RPBM); PBS, 2% BSA, 51.3 ng/ul salmon testes DNA, 50 uM zinc acetate, 200 nM TF, 25 C, 1 h; high values mean tight binding. To be noted: protein: recombinant; tags: N-terminal polyhistidine and DsRed monomer fusion (pET32a); label: CyDye5-dUTP incorporated in the synthesized complementary strand; 3' TTTTT single-stranded linker to array surface; dsDNA, one strand shown. An outline of the steps:
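Binding signal is defined as the fluorescence intensity of each feature in arbitrary units, read on an Axon 4000B scanner. Transcription factors with N-terminal polyhistidine and DsRed fusions came from E. coli BL21-CodonPlus and were purified on Ni–NTA. They were incubated at 200 nM for 1 h at 25 °C on a custom Agilent array that had been made double-stranded with Cy5-dUTP, with 50 µM zinc acetate present, and the array was washed.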
For “AATTCCGGCCCAATAGTCACTTGTGTTGGCCACTTCGCCTCGGAGTCACCTAGTGCAG”, the binding signal was 9010 fluorescence intensity (a.u.). Under “TCCTTGCTCCATCAGTATTACACCACCCAACACAAGCTCACGGAGTCACCTAGTGCAG” stands 8870 fluorescence intensity (a.u.); under “TGTGATTTGCACCGCATACTTTCCCCGACAATAGATCATCCGGAGTCACCTAGTGCAG”, 8850 fluorescence intensity (a.u.); under “CGGCGGCGGCGACCGCGGGTAGGGTGGGTGGCGCGGGCCGCGGAGTCACCTAGTGCAG”, 9330 fluorescence intensity (a.u.). The value for “CTTTTCTAGCCGTTCACTTTTTTTTACCACAGTAGTTTTTCGGAGTCACCTAGTGCAG” was 16600 fluorescence intensity (a.u.). For “TATCTTTTTCTTTTTGGAGGTTTCGTTTTCTCTTGGTCAACGGAGTCACCTAGTGCAG”, the binding signal is 10400 fluorescence intensity (a.u.). For “GGTCATACTCTCTTCGTCCCATTTAATGTACAATCATGCTCGGAGTCACCTAGTGCAG”, the binding signal is 8860 fluorescence intensity (a.u.). Turning to “GGGTGTTATGAGTTGTGTTTGCTGTAGCTTGTCAGCTGTTCGGAGTCACCTAGTGCAG”, the binding signal is 10600 fluorescence intensity (a.u.). For the sequence “GGTTTTGCAGGGCGAGGAGGGAGGGGAGGAGGGAAGGATGCGGAGTCACCTAGTGCAG”, the binding signal is 15900 fluorescence intensity (a.u.). In the case of “TAGTTCATCCTTGACATCAAGTGGGTTGCTAGTCTCATTCCGGAGTCACCTAGTGCAG”, the binding signal is 9450 fluorescence intensity (a.u.). As to “TATTACTCCCTTCGTATTTTAATGTATGACGCCGTTGACTCGGAGTCACCTAGTGCAG”, the binding signal is 8820 fluorescence intensity (a.u.). The value for “AATCTAACATGGATTTGCGCACACACTTGTCGTAACGTACCGGAGTCACCTAGTGCAG” was 9480 fluorescence intensity (a.u.); that for “CACCACCCCGGCCGCTTCCGCCACTTCACTCCACTCCACACGGAGTCACCTAGTGCAG” was 13200 fluorescence intensity (a.u.). As to “TAATGACTTATCCTGCGGTGAAAAATCTTCATCTTCGTATCGGAGTCACCTAGTGCAG”, the binding signal was 8160 fluorescence intensity (a.u.). On to “TTTGTTTCTTGTTCTAGAGGGTTTCCTAAGGTGTTTAGGACGGAGTCACCTAGTGCAG”, for which the binding signal was 9940 fluorescence intensity (a.u.). The value for “TTTTCAGCGTGTGCATCACATGGTCCGTATCTTTAATACTCGGAGTCACCTAGTGCAG” was 8520 fluorescence intensity (a.u.); that for “TGTGATAGGCTTCAATGTTTAATCTCACCATCGATTGTTACGGAGTCACCTAGTGCAG” was 9500 fluorescence intensity (a.u.). Turning to “GTGATTGGATGGGTAGTGGAGACAGGTGGGAAAAATGAATCGGAGTCACCTAGTGCAG”, the binding signal is 8510 fluorescence intensity (a.u.). On to “CGTTGACTTTTTTAAATATATAATTATTAATTTTTTTTCTCGGAGTCACCTAGTGCAG”, for which the binding signal is 23900 fluorescence intensity (a.u.).

For “GCAACACCTCCCCTGTTCTTGCTCTGTTTCCTCACTCTGTCGGAGTCACCTAGTGCAG”, the binding signal is 10200 fluorescence intensity (a.u.). Turning to “AGGAGGTGTTGTTTCTTGCGATCTTGGGTTGATTGATATGCGGAGTCACCTAGTGCAG”, the binding signal was 8460 fluorescence intensity (a.u.).

As for “ATCGACCTCCATTTTAACGTACGACTCCCTAAGAGACCCGCGGAGTCACCTAGTGCAG”, the binding signal is 9660 fluorescence intensity (a.u.). For “GTTCTTCGTTAATACGGTGCTTTCATTATTTTGTTTTCCCCGGAGTCACCTAGTGCAG”, the binding signal was 16600 fluorescence intensity (a.u.). For “TTACTCCTGGACCAGCATTGCTACAACTATCATTTTCTCCCGGAGTCACCTAGTGCAG”, the binding signal is 9840 fluorescence intensity (a.u.).

In the case of “ACACTTTCTCTCTTGTACACTTTCATTTCACGTGTCTAAACGGAGTCACCTAGTGCAG”, the binding signal is 17500 fluorescence intensity (a.u.). Take “TCTCGCCACCTTCGCCTCCATCTCATCGACCGCCCACTTCCGGAGTCACCTAGTGCAG”: the binding signal is 12800 fluorescence intensity (a.u.). Turning to “GAAATGTCAAATATTTGTTAAAAAGTCAACGGCGTCATACCGGAGTCACCTAGTGCAG”, the binding signal was 11900 fluorescence intensity (a.u.). Regarding “TCCCACGATTTCCTTTCCTGCTTTTCTCATCCCTTTTGTTCGGAGTCACCTAGTGCAG”, the binding signal is 16500 fluorescence intensity (a.u.). For “CCGCCGCCGCCGCCGCCGACCTTGTCACTCCGGCCGCTGCCGGAGTCACCTAGTGCAG”, the binding signal is 9390 fluorescence intensity (a.u.). For “GAGGTGGCTTTGGCGGCGGAGTGGGAGGCGGTGGTGGTGGCGGAGTCACCTAGTGCAG”, the binding signal was 10000 fluorescence intensity (a.u.).

In the case of “ATCCCAAAATAATGTGTTCGGGTGGGCGGGCGGGAAATATCGGAGTCACCTAGTGCAG”, the binding signal was 23000 fluorescence intensity (a.u.). As for “TTGGTTGGTTGGTTTGGTGGGCGGCGGTGCCGGAGGAAGACGGAGTCACCTAGTGCAG”, the binding signal was 21900 fluorescence intensity (a.u.). For the sequence “ATTTTTTCACGTTCGGACCTATGGTTTTTTTGCCACTTTGCGGAGTCACCTAGTGCAG”, the binding signal was 8520 fluorescence intensity (a.u.). With “TATTTTCCTACCATTTGATTTATTGTTAAATATACTTTTTCGGAGTCACCTAGTGCAG”, the binding signal is 10200 fluorescence intensity (a.u.). Under “CGCGCGGTCGAGGAGGGTGGGGCCGCCGCGCTCACCTCCGCGGAGTCACCTAGTGCAG” stands 8480 fluorescence intensity (a.u.); under “TAGGTGGTGTTTGGTTTATGGATCAGGTGGGTTGGGTTGGCGGAGTCACCTAGTGCAG”, 8740 fluorescence intensity (a.u.); under “CAGCACCAACGTTCTCTTCGGCCGATTCGGCGATTGCATCCGGAGTCACCTAGTGCAG”, 8930 fluorescence intensity (a.u.). The value for “GGGGATTTGGGGAGACTTTTGGAGGGGAGGAGAGAGGGCGCGGAGTCACCTAGTGCAG” was 19700 fluorescence intensity (a.u.); that for “CTTCTAAACATAGCTTCCACAATCGTCTCCGGGCCCTTCTCGGAGTCACCTAGTGCAG” was 8320 fluorescence intensity (a.u.). The value for “TAAGACGAATGGTCAAATATGTGCTAAAAAGTCAACGGTGCGGAGTCACCTAGTGCAG” was 13100 fluorescence intensity (a.u.).

For the sequence “ATCTCTAATTCTATTGGGTGCATGTATTGTACTATTTATTCGGAGTCACCTAGTGCAG”, the binding signal was 9280 fluorescence intensity (a.u.).

Turning to “CGCACCGTCGACTAGTCCCGTCCCGTCGCGCCGTTGCCTTCGGAGTCACCTAGTGCAG”, the binding signal was 8590 fluorescence intensity (a.u.). Consider “GAACAACAACATGCCGCACGTGCGTATATATATATATATCCGGAGTCACCTAGTGCAG”, for which the binding signal was 10800 fluorescence intensity (a.u.).
